# The supplement of paper PMC10681739
# Columns and labels:
# [1] = molecular target: T1, ETS1 (UniProt P14921); assay: ETS1 binding intensity (PBM fluorescence), ETS1 alone (arbitrary fluorescence units); higher = stronger binding; settings: ETS1 concentration 1 nM; RUNX1 concentration 0 nM
# T1 sequence: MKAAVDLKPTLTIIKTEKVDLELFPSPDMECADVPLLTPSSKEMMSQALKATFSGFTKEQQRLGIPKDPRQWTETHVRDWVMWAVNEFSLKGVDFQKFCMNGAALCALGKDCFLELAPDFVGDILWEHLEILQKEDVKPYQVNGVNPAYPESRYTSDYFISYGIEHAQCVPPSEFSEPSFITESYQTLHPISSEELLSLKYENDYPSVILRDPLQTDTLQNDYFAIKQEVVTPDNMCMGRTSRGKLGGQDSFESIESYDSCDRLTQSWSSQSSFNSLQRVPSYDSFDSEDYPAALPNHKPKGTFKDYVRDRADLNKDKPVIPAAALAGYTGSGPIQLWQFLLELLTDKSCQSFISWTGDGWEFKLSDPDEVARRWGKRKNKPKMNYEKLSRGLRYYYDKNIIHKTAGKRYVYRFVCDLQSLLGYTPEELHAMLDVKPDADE
# [2] = molecular target: RUNX1 (UniProt Q01196); assay: RUNX1 binding intensity (PBM fluorescence), RUNX1 alone (arbitrary fluorescence units); higher = stronger binding; settings: RUNX1 concentration 2 nM; ETS1 concentration 0 nM
# RUNX1, sequence (Q01196 whole entry): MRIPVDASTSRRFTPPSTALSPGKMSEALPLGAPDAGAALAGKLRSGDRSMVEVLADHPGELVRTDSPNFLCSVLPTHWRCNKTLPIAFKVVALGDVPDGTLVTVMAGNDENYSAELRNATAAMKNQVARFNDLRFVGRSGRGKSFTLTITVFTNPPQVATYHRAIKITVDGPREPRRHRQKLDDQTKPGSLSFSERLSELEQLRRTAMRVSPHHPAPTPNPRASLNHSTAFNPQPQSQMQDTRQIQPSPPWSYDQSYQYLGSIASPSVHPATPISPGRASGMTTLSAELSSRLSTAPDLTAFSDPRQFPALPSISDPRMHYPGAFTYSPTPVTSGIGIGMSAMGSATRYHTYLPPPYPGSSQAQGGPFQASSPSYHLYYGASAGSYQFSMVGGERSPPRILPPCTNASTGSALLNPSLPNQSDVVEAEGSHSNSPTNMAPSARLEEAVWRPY
# Procedure: (§1)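 Cooperative gcPBM on 36-bp genomic probes with neighbouring ETS1 and RUNX1 sites. Recombinant human RUNX1 (2 nM) was incubated alone or with ETS1 (25 nM) and detected with anti-RUNX1 antibody plus Alexa488 secondary. Values are medians over 4 replicate spots; the RUNX1+ETS1 data were normalised to the RUNX1-only data. The probes sit in constant array flanks that are not printed.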
# [3] = molecular target: RUNX1 (UniProt Q01196); assay: RUNX1 binding intensity (PBM fluorescence) in presence of ETS1, normalised to RUNX1-only experiment (arbitrary fluorescence units); higher = stronger binding; settings: RUNX1 concentration 2 nM; ETS1 concentration 25 nM
# Procedure: as §1
# 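Wherever RUNX1 binding intensity (PBM fluorescence) in presence of ETS1, normalised to RUNX1-only experiment is given: Full-length recombinant human ETS1 or RUNX1 bound to double-stranded 36-bp genomic probes on microarrays, detected by protein-specific primary antibody and Alexa488 secondary, spot fluorescence as median of four replicate spots.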
# 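Wherever RUNX1 binding intensity (PBM fluorescence), RUNX1 alone is given: Full-length recombinant human RUNX1 bound to double-stranded 36-bp genomic probes on a high-density microarray, scored as Alexa488 fluorescence per spot via anti-RUNX1 antibody, median of four replicate spots.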
Sequence,ETS1 binding intensity [1],RUNX1 binding intensity [2],RUNX1 binding intensity [3]
ACACTGGCCGGAAGGGGCGGGACCGCGAGTTAAGAG,1280,791,1320
GGGTCTCCAGGAAGCCACTCACCACAAACTTTGACA,482,1080,1480
CAAGTAATCTGCTCAGGAAGTGGTTTGAATAGAGGA,2540,743,977
AATCTGAAACAGGAAATAAGTCTGTGGTTGTGTGTT,7070,833,1540
CGCCTCATTTCCTGTGCAACTGCGGTAAAAATAGGA,1860,1630,4630
GGGTTGGGTGCCGGATGCGGTGAGTGAGGTTCTCAT,2930,917,4260
GCATTTACGGGCAGGAAATGAAACCACAGAGTACAA,5420,1360,3610
GAAGTGAGGTCAGGATGTGGTGGGTGACCCCTGAAA,911,768,1090
ACAGACCAGGGGATTTCCTGTGGGTGGAGTCCTCAG,859,676,1500
CCCACAGGAAATCCCCTGGTCTGTGGCGCCTCTGAT,881,766,1110
CCTGCAGCAACAGGATGTGGTTTGAAAGGATGAAAG,7250,778,6460
CCGCCGCGCGCCGGATGCTAAGACCGCGATTTCCCC,4180,781,1110
GCTCCCGGATGTTCTGGGGATCTGCGGCCGCCTGGC,1300,751,1320
GTCCCCGTAACAGGATGTGGTGAGCTGTTATACCAC,6710,802,4520
CTGAGCCGGGACCGGAAGCCGCACCGCCCCCCGCGC,18400,828,1770
GCCACACTGGCGGAAATGGTGGTTACTGTTCGAGCC,3510,711,1560
ACCCAGGAGGCGGAAGTTGTGGTGAGCCGAGATCGC,4020,862,3150
AGGGACCCGGATGTCTGGTCTGCGGCTGCTCCTCTA,1460,756,1250
GCTGGTATGGCAGGAAGTTTCTCACCACAGTATACT,3540,780,1160
TGACTTCCTCCTCTTCACTAACAGAAACCTCAATTT,440,1400,2570
GGGTCGCGGCCTTCCGGCGAACGCGGTTACCGTGGA,555,853,1380

Sequence,ETS1 binding intensity [1],RUNX1 binding intensity [2],RUNX1 binding intensity [3]
GAATGGCGGATGTGGCTGGGGAGAGAAAGCCGCAGA,914,836,2610
ACCCAGTAGGGGCCAGGATGTGGTGAAAAGAGAATT,1610,728,1020
CAGCTGACAGGAAGGAGAGAACCACAGACAGTGCGA,782,801,1260
CTGAGCCGGATGTTACTGGTTAGTGGTTTTCTTTAT,3290,917,1560
CAACCCGGAAGCACTAACGGAGAAACCGCAACTCGG,729,3460,12700
AAGGTGGAAAAAGGATGTGGTTCTAAGCTGGCTTCT,887,735,1020
CGGGAGGGGCAGGAAGCGGACTGCGGTGGGGAAGGG,2770,939,1470
CCATCCAGGAAGCTTATGGTGCAACCGCAGTGTGCC,483,943,1620
CTCATTGACAGGAAGTCTAACCACAGGCTTAGGCCC,3730,1400,6750
GCAGGGACCGGAAGTCCATGGCTCTGCCGCAACCCT,13400,738,1250
GGCTTCCTGCCCAACTACCAAGAAAAAGCCACAAAG,453,1100,2040
AGATTTTGTCTTCCTGTTGTGGCAACATCTGTAGAA,521,1210,1520
GGTGTGTTCTGGGGAGGAAGTGGGTTTTCAGGTTGT,3820,799,1120
GCCGCTGCCTCTTCCTGTGTGGTTTTTCAGGGCTTA,651,1050,2920
GAGAGAGGCAGGAAGTGTTGTGGTTATTGTTTGAGC,4710,1240,2210
TTTGTCATATCAACAGGATGTGGTTCTCCCCTGGTT,6920,905,1530
TGCTTAGCGGGAAGTGCTTACACCACAAAACAAGAC,678,726,1750
GCGGAGGGAAGCGGAAATACTTGCGGTGGGGGCGAC,3700,898,2210
CATGGGGAGGAGGAAGTGGTGGCGGCCGCAGGCCAG,1040,799,1070
AGCAGGTATACCACTTCCTGTGGTTATCATTTGAGG,2330,966,6540
CGAAGCCGGAAATGCTGAGTGTGCGGGGCCGAACGT,4230,694,1220
